CRE-bla Fsk – CRE-bla signaling modulation under forskolin stimulation. Potency, µM (titrated, usually from 38.2 µM), hits mostly activators. 71,000 tested, 2.5% active. AID 662. CHO CRE-bla reporter (cAMP response element driving beta-lactamase), forskolin EC10, beta-lactamase ratio; active means well fitted activation curve with a large enough effect in the signal ratio, with a control signal flat, not every such curve was filed as active; inconclusive means small, poorly fitted or top-dose-only effect, or effect the other way, or a change in a side signal; the % refers to the signal ratio
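The 460nm/530nm emission ratio after CCF4 loading defined %Activity, from which AC50 values were obtained. CRE-bla CHO cells received compound dilution series together with an EC10 level of NKH 477 for 3 hours at 37 degrees Celsius.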
TSHR ag – TSH receptor (human) agonism. P16473. HEK293-CNG-TSHR cells (CNG channel as cAMP sensor), membrane potential dye, cAMP. Potency, µM (highest dose often 57.1 µM), most hits filed as activators. 73,000 tested, 0.48% active. AID 926; active means well fitted activation curve with a large enough effect in the main read-out, with a control signal flat, not every such curve was filed as active; inconclusive means small, poorly fitted or top-dose-only effect, or a change in a side signal; inactive means no such curve, though single readings can be large or run the other way; reference of the percent scale not stated here;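 further: the control signal comes from parental cells without the receptor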
Target sequence (P16473 whole entry, looked up): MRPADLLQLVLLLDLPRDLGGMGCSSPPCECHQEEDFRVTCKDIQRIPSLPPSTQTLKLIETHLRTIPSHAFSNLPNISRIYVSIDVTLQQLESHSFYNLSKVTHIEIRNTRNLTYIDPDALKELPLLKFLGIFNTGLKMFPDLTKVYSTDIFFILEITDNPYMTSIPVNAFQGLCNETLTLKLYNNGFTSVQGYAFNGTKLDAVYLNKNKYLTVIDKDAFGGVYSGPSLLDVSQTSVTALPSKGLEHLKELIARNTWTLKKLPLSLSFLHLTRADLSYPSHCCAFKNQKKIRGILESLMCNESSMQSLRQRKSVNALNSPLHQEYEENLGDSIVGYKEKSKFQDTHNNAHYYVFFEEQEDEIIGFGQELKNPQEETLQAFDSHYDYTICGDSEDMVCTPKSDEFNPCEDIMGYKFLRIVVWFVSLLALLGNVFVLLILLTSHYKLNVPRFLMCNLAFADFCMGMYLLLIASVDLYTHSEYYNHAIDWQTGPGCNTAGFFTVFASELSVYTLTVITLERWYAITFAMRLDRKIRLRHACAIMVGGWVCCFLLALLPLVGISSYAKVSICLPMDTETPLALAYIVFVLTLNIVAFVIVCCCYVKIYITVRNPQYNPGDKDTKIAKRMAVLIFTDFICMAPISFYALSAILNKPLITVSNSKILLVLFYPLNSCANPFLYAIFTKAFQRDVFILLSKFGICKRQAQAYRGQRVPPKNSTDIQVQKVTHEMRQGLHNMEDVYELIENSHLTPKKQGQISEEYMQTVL
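HEK 293 cells stably expressing TSHR and a cAMP-gated CNG channel; parental CNG-only cells as counterscreen. Cells preloaded 60 min with membrane potential dye plus 100 uM RO 20-1724, then compound 30 min; fluorescence read at 590 nm.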
Casp1 inh – blocks human caspase-1 allosterically or competitively; P29466; Caspase-1 enzyme, Ac-WEHD-AFC fluorogenic rate; Potency, µM (titrated, usually from 57.5 µM), hits mostly inhibitors; 75,000 tested, 0.03% active; AID 900
USP2a inh – blocks human ubiquitin-specific protease USP2a. O75604. USP2a enzymatic assay, qHTS inhibition. Potency, µM (titrated, usually from 38.3 µM), usual class: inhibitors. 60,000 tested, 0.1% active. AID 927; further: nearly all actives have a fitted effect of over 60% in size
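Inhibition is measured in a cell-free coupled assay with 20 nM USP2 core, 20 nM Ub-PLA2 and 20 uM NBD C6-HPC, 2.5 h incubation. Activity normalized to NEM control.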
HEK293 cAMP cs – raises cAMP in parental HEK293 cells, TSHR agonist counter-screen | Potency, µM (highest dose often 57.1 µM), most hits filed as activators | parental HEK293 CNG cAMP sensor, membrane potential fluorescence | 73,000 tested, 2.5% active; further: nearly all actives have a fitted effect of over 55% in size
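Parental HEK 293 cells stably expressing a cAMP-gated CNG channel were loaded with membrane potential dye containing 100 uM RO 20-1724 for 60 min. Compound added for 30 min; depolarization read as fluorescence intensity at 590 nm.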
Caspase-7 inhib – allosteric or competitive inhibitors of human caspase-7. 75,000 tested, 0.02% active. P55210. Potency, µM (doses to about 57.5 µM), hits mostly inhibitors. recombinant caspase-7, Ac-DEVD-AFC fluorescence rate; active means well fitted inhibition curve with a large enough effect in the main read-out, with a control signal flat, not every such curve was filed as active; inconclusive means small, poorly fitted or top-dose-only effect, or a change in a side signal
CHO tox 24h – cytotoxicity in CRE-bla CHO cells at 24 h; shares compounds with CRE-bla Fsk; CRE-bla CHO viability, ATP luminescence, 24 h; activity, negative = viability loss, % at 46.1 µM; 120 tested, under 10 active
CHO via 40h – reduces CRE-bla CHO cell viability after 40 hours. AID 906. Potency, µM, usual class: inhibitors. 120 tested, under 10 active. shares compounds with CRE-bla Fsk. CRE-bla CHO viability, ATP luminescence, 40 h
CRE-luc potent – confirmation of CRE signaling potentiators in HEK293 CREB reporter cells; shares compounds with CRE-bla Fsk; HEK293 CRE-luc2P, NKH477 EC10 potentiation, luminescence, 4 h; 120 tested, 80% active; AID 907; Potency, µM (top dose mostly 38.3 µM), hits mostly activators
Numbers stand for hits; n = inactive; u = inconclusive; x = not tested or not shown; ! = not active in a repeat; [ ] = another dose, or the depositor's remark. Shown are actives, neighbours in structure and some others; about 5% of the full set was active somewhere. Unless noted, the call rests on the fitted dose curve; in most records, active means well fitted curve in the direction sought with a large enough effect; inconclusive means small, poorly fitted or top-dose-only effect, or another doubt; inactive means no such curve, though single readings can be large; an effect the other way counts as inactive or inconclusive.

SMILES	CRE-bla Fsk	TSHR ag	Casp1 inh	USP2a inh	HEK293 cAMP cs	Caspase-7 inhib	CHO tox 24h	CHO via 40h	CRE-luc potent
COc1ccc(Cl)cc1C(=O)Nc1ccc(NC(=O)c2ccco2)cc1	n	n	n	n	n	n	x	x	x
Cc1nc(NCc2ccc3c(c2)OCO3)c2oc3ccccc3c2n1	2.5µM	u	n	n	u	n	n	n	13µM
COc1cc(-c2nnc3sc(-c4ccccn4)nn23)cc(OC)c1OC	0.025µM	n	n	n	n	n	n	n	u
Cn1nc(-c2ccc(N3CCCCC3)c(NC(=O)c3ccco3)c2)c2ccccc2c1=O	1.6µM	u	n	n	u	n	n	u	0.63µM
O=C(NC1=NCCS1)c1ccc2c(c1)C(=O)N(Cc1ccco1)C2=O	u	n	n	n	n	n	x	x	x
O=C(N1CCOCC1)C1(c2ccccc2)CCCCC1	n	n	n	n	n	n	x	x	x
O=c1c2c3nc4ccccc4nc3n(CCN3CCOCC3)c2ncn1CCN1CCOCC1	n	n	n	n	n	n	x	x	x
O=C(O)c1ccc(Cl)cc1Cl	n	u	u	x	n	n	x	x	x
CCOc1ccc(-n2c(Cc3ccccc3)nnc2SCc2c(C)noc2C)cc1	n	n	n	n	n	n	x	x	x
CCCN1Cc2cccc(C(=O)Nc3ccc(N4CCN(CC)CC4)cc3)c2C1=O	4µM	n	n	n	n	n	n	n	7.9µM
CC1=N[C@@](C)(COC(=O)[C@]2(C)N[C@](C)(CO)CO2)COC1=O	n[7.6 µM]	n[11.4 µM]	n[11.5 µM]	x	n[11.4 µM]	n[11.5 µM]	x	x	x
CN1CCN(S(=O)(=O)c2ccc(N)cc2)CC1	n	n	n	x	n	n	x	x	x
COc1cc(-c2cc(=O)c3ccccc3o2)ccc1O	2µM	n	n	x	n	n	n	u	3.2µM
CCC(C)O (stereo unspecified)	n	u	n	x	n	n	x	x	x
CCCn1c(SCc2ccccn2)nc2c1c(=O)n(C)c(=O)n2C	u	n	n	x	n	n	x	x	x
CCn1c2ccccc2c2cc(Nc3cc(C)nc4ncnn34)ccc21	0.79µM	x	n	x	n	n	n	u	n
CCCCNc1c(C(=O)OCC)c(C)nc2c1cnn2CC	3.2µM!	n	n	n	n	n	n	u	0.79µM
COc1ccc(-c2nc(-c3cccc(C)c3)no2)cc1OC	u	x	n	n	n	n	x	x	x
C=CCn1c(=O)/c(=C/c2cc(OC)c(OC)c(OC)c2)s/c1=C(/C#N)c1nc2ccccc2n1C	1µM	n	n	n	n	n	n	n	1µM
O=C1[C@@H]2[C@H]3[C@H](O)[C@H](O)C/C(=N/OCc4ccccc4)[C@H]3CC[C@H]2C(=O)N1c1ccc(F)cc1F	x	n[11.4 µM]	n[11.5 µM]	x	n[11.4 µM]	n[11.5 µM]	x	x	x
COc1cc(-c2nnc3sc(-c4ccco4)nn23)cc(OC)c1OC	1µM	n	n	n	n	n	n	n	3.2µM
c1ccc(-c2cccc(N3CC[C@@]4(CCCNC4)C3)c2)cc1	n	n	n	n	n	n	x	x	x
Cc1ccc(Nc2nc(N3CCOCC3)nc(N3CCOCC3)n2)cc1	n	n	n	n	n	n	x	x	x
Cn1c(C(=O)NC2CC2)cc2c(=O)n(C)c3ccccc3c21	5µM	u	n	x	u	n	n	n	10µM
COc1cc(C2=NOC(C(=O)N3CCN(c4ccc(F)cc4)CC3)C2)cc(OC)c1OC (stereo unspecified)	0.63µM	n	n	n	n	n	n	n	4µM
SMILES	CRE-bla Fsk	TSHR ag	Casp1 inh	USP2a inh	HEK293 cAMP cs	Caspase-7 inhib	CHO tox 24h	CHO via 40h	CRE-luc potent
CCNc1ncc2nc(-c3ccc(OC)cc3)c(=O)n(C[C@H]3CCCO3)c2n1	u	u	x	n	u	u	x	x	x
COc1nc(Nc2nc3ccccc3c(=O)[nH]2)nc2ccc(C)cc12	1.6µM	n[11.4 µM]	n	n[7.66 µM]	n[11.4 µM]	n	u	4µM	u
N#CCc1nc2c3c4c(sc3ncn2n1)CCCC4	x	x	x	x	x	x	n	n	5µM
O=CN1CCN(C[C@H](O)CN2CCCCC2)CC1	n[7.6 µM]	n[11.4 µM]	n[11.5 µM]	x	n[11.4 µM]	n[11.5 µM]	x	x	x
c1ccc(-n2cnc3cc(NCc4ccccn4)ccc32)cc1	n	n	n	n	n	n	x	x	x
Cc1cc(N2CCN(S(=O)(=O)c3ccc4c(c3)OCCO4)CC2)n2ncnc2n1	5µM	u	n	n	u	n	n	n	13µM
C=CCN1C(=O)c2oc3ccccc3c(=O)c2C1c1ccc(O)c(OC)c1 (stereo unspecified)	x	x	x	x	x	x	n	n	13µM
Cc1nn(-c2ccc(Cl)cc2)c2sc(C(=O)N3CCN(c4ccccn4)CC3)cc12	n	u	n	n	n	n	n	n	1.4µM
COC(=O)C/C=C\[C@@H](C)[C@@H](/C=N\O[C@@H](C)c1cc(-c2c(C)cc(C)cc2C)no1)OC	x	x	n[11.5 µM]	x	n[11.4 µM]	n[11.5 µM]	x	x	x
O=c1ccn([C@@H]2O[C@@H](COP(=O)(O)OP(=O)(O)O)[C@H](O)[C@@H]2O)c(=O)[nH]1	n	u	n	n	u	n	x	x	x
O=S(=O)(Nc1cccnc1)c1cccc2cccnc12	n	n	n	x	n	n	x	x	x
COC(=O)Nc1nc2ccc(C(=O)c3cccs3)cc2[nH]1	0.079µM	u	n	n	n	n	u	n	u
CSc1nc2ccc(Nc3nc(N4CCOCC4)nc(N4CCOCC4)n3)cc2s1	3.2µM	n[11.4 µM]	n	n[7.66 µM]	n[11.4 µM]	n	n	u	0.63µM
O=C(Cc1ccccc1)Nc1nc2ccc(Cl)cc2c2nc(-c3ccco3)nn12	u	u	n	x	u	n	n	n	u
Cc1ccc2c(c1)c1nc3ccccc3nc1n2CCN1CCOCC1	1.3µM	x	n	n	n	n	n	u	4µM
CC1(NC[C@@H](O)COc2cccc3[nH]ccc23)CCC(C(C)(C)NC(=O)CBr)CC1 (stereo partly specified)	n	n	x	x	n	x	x	x	x
COc1ccc(C2c3c(oc4ccccc4c3=O)C(=O)N2CCN2CCOCC2)cc1OC (stereo unspecified)	n	n	n	n	n	n	n	n	14µM
O=S(=O)(Nc1cccc(-c2nc3cccnc3s2)c1)c1ccc2c(c1)OCCO2	3.2µM	n	n	x	n	n	n	n	11µM
COc1cc2nncc(SCc3ccc(Cl)c(Cl)c3)c2cc1OC	u	n[11.4 µM]	n[11.5 µM]	x	n[11.4 µM]	n[11.5 µM]	x	x	x
Cn1c(/C(C#N)=C/C2CC=CCC2)nc2ccccc21 (stereo unspecified)	n	n	n	n	n	n	n	n	16µM
COc1cc(NC(=O)c2cccc3c2C(=O)N(Cc2cccnc2)C3)cc(OC)c1OC	2µM	n	n	x	n	n	n	u	0.79µM
